According to PubChem BioAssay (NCATS):
Inconclusive results are not listed. The source made the active and inactive calls. Unless noted, the call rests on the fitted dose curve; in most records, active means well fitted curve in the direction sought with a large enough effect; inconclusive means small, poorly fitted or top-dose-only effect, or another doubt; inactive means no such curve, though single readings can be large; an effect the other way counts as inactive or inconclusive.

Key:
[1] = molecular target: Aldehyde dehydrogenase, mitochondrial (Homo sapiens) (UniProt P05091); assay: qHTS for Inhibitors of the Aldehyde Dehydrogenase Family (ALDH2) Primary screen (AID 2061308);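 further: plate controls were vehicle for no effect and reference inhibitor for full effect; nearly all actives have a fitted effect of over 55% in size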
[2] = molecular target: Retinaldehyde dehydrogenase 3 (Homo sapiens) (UniProt P47895); assay: qHTS for Inhibitors of the Aldehyde Dehydrogenase Family (ALDH1A3) Validation screen (AID 2061312); further: on the % scale 0 is the no-effect control and ±100 the full control effect; nearly all actives have a fitted effect of over 45% in size
[3] = molecular target: Retinaldehyde dehydrogenase 3 (Homo sapiens) (UniProt P47895); assay: qHTS for Inhibitors of the Aldehyde Dehydrogenase Family (ALDH1A3) Primary screen (AID 2061315);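 further: plate controls were DMSO vehicle for no effect and reference inhibitor for full effect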
[4] = molecular target: Aldehyde dehydrogenase, mitochondrial (Homo sapiens) (UniProt P05091); assay: qHTS for Inhibitors of the Aldehyde Dehydrogenase Family (ALDH2) Confirmatory screens (AID 2061303; active means well fitted inhibition curve with a large enough effect; title and protocol of this record describe different tests; further: nearly all actives have a fitted effect of over 45% in size; further: potency means the concentration at half of the fitted maximal effect)
[5] = molecular target: Retinaldehyde dehydrogenase 3 (Homo sapiens) (UniProt P47895); assay: qHTS for Inhibitors of the Aldehyde Dehydrogenase Family (ALDH1A3) Confirmatory screens (AID 2061311); further: on the % scale 0 is the no-effect control and ±100 the full control effect; nearly all actives have a fitted effect of over 60% in size
[6] = molecular target: Aldehyde dehydrogenase 1A1 (Homo sapiens) (UniProt P00352); assay: qHTS for Inhibitors of the Aldehyde Dehydrogenase Family (ALDH1A1) Confirmatory screens (AID 2061316); further: nearly all actives have a fitted effect of over 65% in size
[7] = molecular target: Retinal dehydrogenase 2 (Homo sapiens) (UniProt O94788); assay: qHTS for Inhibitors of the Aldehyde Dehydrogenase Family (ALDH1A2) Confirmation screens (AID 2061314); further: nearly all actives have a fitted effect of over 65% in size
[8] = BET inhibitor-based combinations targeting novel dependencies in MECOM-rearranged (r) AML: SET-2 cell line (AID 2202231); details: SET-2 AML cells viability, CellTiter-Glo luminescence, 48 h; viability: active compounds read low, series mostly up to about 46 µM;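 further: plate controls were DMSO treated cells for no effect and wells without cells for full effect; nearly all actives have a fitted effect of over 35% in size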
How it was run: (§1)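 Viability of cells (500 per well) is scored by luminescent CellTiter-Glo at 48 hr post-dosing. Eleven-point titrations are normalized to DMSO and empty controls and reduced to AUC values.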

[9] = BET inhibitor-based combinations targeting novel dependencies in MECOM-rearranged (r) AML: HNT-34 cell line (AID 2202234); further: nearly all actives have a fitted effect of over 35% in size; further: potency means the concentration at half of the fitted maximal effect
How it was run: (§2)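 Using pin-tool transfer, drugs were added in 11 doses to cells (500/well), incubated 48 hr, and assessed with CellTiter-Glo. Z-AUC is a mean-centring transformation applied separately to each screened line.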

[10] = BET inhibitor-based combinations targeting novel dependencies in MECOM-rearranged (r) AML: UCSD-AML1 cell line (AID 2202235); further: nearly all actives have a fitted effect of over 40% in size; further: potency means the concentration at half of the fitted maximal effect
How it was run: as §2

[11] = BET inhibitor-based combinations targeting novel dependencies in MECOM-rearranged (r) AML: AML-191 cell line (AID 2202236; further: nearly all actives have a fitted effect of over 35% in size; further: potency means the concentration at half of the fitted maximal effect)
How it was run: as §1

[12] = BET inhibitor-based combinations targeting novel dependencies in MECOM-rearranged (r) AML: AML-194 cell line (AID 2202237;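 further: plate controls were vehicle wells for no effect and wells without cells for full effect; nearly all actives have a fitted effect of over 40% in size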)
How it was run: as §1

[13] = BET inhibitor-based combinations targeting novel dependencies in MECOM-rearranged (r) AML: MV-4-11 cell line (AID 2202233); further: nearly all actives have a fitted effect of over 45% in size; further: potency means the concentration at half of the fitted maximal effect
How it was run: as §2

[14] = BET inhibitor-based combinations targeting novel dependencies in MECOM-rearranged (r) AML: OCI-AML3 cell line (AID 2202232); details: Potency: OCI-AML3 viability; further: nearly all actives have a fitted effect of over 35% in size; further: potency means the concentration at half of the fitted maximal effect
How it was run: as §1

CC(=O)OC/C(=C/C(=O)O)CC[C@@H]1C(CO)=CC[C@@H]2C(C)(C)CCC[C@@]12C
inactive: Potency [1]

CC1=C(CCC(C)O[C@@H]2O[C@H](CO)[C@@H](O)[C@H](O)[C@H]2O)C(C)(C)CCC1=O (stereo partly drawn)
inactive: Potency [1]

CC(C)S(=O)(=O)N[C@H]1CCOC[C@@H]1c1ccc(-c2ccc(C#N)s2)cc1
inactive: Potency [1]

O=C(Nc1cc(-c2ccccc2)nn1-c1ccccc1F)c1ccc([N+](=O)[O-])cc1
inactive: Potency [1] | Potency [2] | Potency [3]

N#Cc1nc2c(nc1C#N)-c1ccccc1C2=O
active: Potency [4] 10 µM
inactive: Potency [5] | Potency [6]

Cc1ccc(OCCn2c(CCNC(=O)c3cccc(N)c3)nc3ccccc32)cc1
inactive: Potency [4] | Potency [1] | Potency [7] | Potency [3] | Potency [6]

O=C(OCC#CCSc1nnc(-c2cccc3ccccc23)o1)C1CC1
inactive: Potency [4] | Potency [1] | Potency [3]

COc1cc(N2CCC(N3CCN(C)CC3)CC2)ccc1Nc1ncc(Cl)c(-c2c[nH]c3ccccc23)n1
inactive: Potency [1]

O=C1c2cccc3cccc(c23)C(=O)N1CCN1CCN(S(=O)(=O)c2cccc([N+](=O)[O-])c2)CC1
inactive: Potency [4] | Potency [5] | Potency [7] | Potency [6]

CC(C)N(CCCNC(=O)Nc1ccc(C(C)(C)C)cc1)C[C@H]1O[C@@H](n2ccc3c(N)ncnc32)[C@H](O)[C@@H]1O
inactive: Potency [1] | Potency [2] | Potency [3] | viability [8] 93.2% | Potency [9] | Potency [10] | Potency [11] | Potency [12]

CCCCN1CCCC[C@H]1C(=O)Nc1c(C)cccc1C
inactive: Potency [1] | Potency [2] | Potency [3]

CCN=C1N[C@@H]2[C@@H](O)[C@H](O)[C@@H](CO)O[C@@H]2S1
inactive: Potency [1] | Potency [2] | Potency [3]

Clc1ccc2c(c1)C1=NCCN1c1c(-c3noc(C4CC4)n3)ncn1-2
inactive: Potency [1] | Potency [2] | Potency [3]

CN(C[C@@H]1COCCO1)S(=O)(=O)Nc1ccc2ccc3ncc(-c4cnn(C)c4)cc3c(=O)c2c1
active: Potency [13] 0.417 µM | Potency [9] 3.32 µM | Potency [10] 5.9 µM | Potency [11] 6.61 µM
inactive: Potency [1] | Potency [2] | Potency [3]

CCc1cccc2c3c([nH]c12)[C@@](CC)(CC(=O)O)OCC3
inactive: Potency [1] | Potency [2] | Potency [3] | viability [8] 112% | Potency [14] | Potency [13] | Potency [9] | Potency [10] | Potency [11] | Potency [12]

COc1ccccc1CN[C@H]1CCCN[C@H]1c1ccccc1
inactive: Potency [1] | Potency [2] | Potency [3]

CCS(=O)(=O)N1CC(CC#N)(n2cc(-c3ncnc4[nH]ccc34)cn2)C1
inactive: Potency [1] | Potency [3]

CCOC(=O)CCN(C(=O)c1ccc2c(c1)nc(CNc1ccc(C(=N)N)cc1)n2C)c1ccccn1
inactive: Potency [1] | Potency [2] | Potency [3]

O=S(=O)(NC1CCC(c2cc(F)ccc2F)(S(=O)(=O)c2ccc(Cl)cc2)CC1)C(F)(F)F (stereo not drawn)
inactive: Potency [1] | Potency [2] | Potency [3]

CC1COC2(CCN(c3nc(=O)c4cc(C(F)(F)F)cc([N+](=O)[O-])c4s3)CC2)O1 (stereo not drawn)
inactive: Potency [1] | Potency [2] | Potency [3] | viability [8] 104% | Potency [14] | Potency [13] | Potency [9] | Potency [10] | Potency [11]

CN(C)CCOc1cc(NS(=O)(=O)c2c(Cl)cc(C(F)(F)F)cc2Cl)ccc1Cl
inactive: Potency [1] | Potency [2] | Potency [3]

COc1cccc(CNc2ccc(S(=O)(=O)Nc3nc4ccccc4s3)cc2)c1O
inactive: Potency [1] | Potency [2] | Potency [3]

Cc1ccc(Cc2c(C)nc3nc(SCC(=O)NCCN4CCNCC4)nn3c2C)cc1
inactive: Potency [1] | Potency [3]

C[C@H]1CC(=O)Nc2cccc(-c3cnn(C(C)(C)C)c3)c2N1
inactive: Potency [1] | Potency [3]

CC(C)(O)c1ccn2c(-c3ccc(F)c(-c4ccc(F)cc4C#N)c3)cnc2c1F
inactive: Potency [1] | Potency [2] | Potency [3]

CC(C)c1cc(C(=O)N2CC[C@@H](NC(=O)C3CC3)C2)n[nH]1
inactive: Potency [1] | Potency [3]

OCC(Cc1ccccc1)Nc1nc(Oc2ccc3c(c2)CCC3)nc2c1ncn2Cc1ccc(-c2ccccc2)cc1 (stereo not drawn)
inactive: Potency [1] | Potency [2] | Potency [3]

COc1cc2ncnc(Oc3ccc(CC(=O)Nc4cnn(C(C)C)c4)cc3)c2cc1OC
inactive: Potency [1] | Potency [2] | Potency [3]

CCOC(=O)[C@H](CCc1ccccc1)CC1(C(=O)N[C@H]2CCc3ccccc3N(CC(=O)O)C2=O)CCCC1
inactive: Potency [1] | Potency [2] | Potency [3]

CC[C@@H](C)Nc1cc(C(=O)NC2CC3CC[C@@H](C2)N3c2ccc(C(=O)C3CC3)cn2)c(C)cc1C(N)=O (stereo partly drawn)
active: Potency [14] 0.0661 µM | Potency [13] 0.0417 µM | Potency [9] 0.105 µM | Potency [10] 0.132 µM | Potency [11] 0.118 µM
inactive: Potency [1] | Potency [2] | Potency [3]
